Measurements: PubChem BioAssay (EPA / NIEHS)
Several values for one entry are separate records, joined by “and”; a condition that tells them apart may be missing. Identical values can stand only once. Inconclusive results are not listed. The source holds several records for some structures; these can differ, active in one and inactive in another. Activity calls are given as the source filed them. How the source made its calls, unless noted: active means hit-call score of the fitted dose curve at least 0.9, where 1 is the maximum; inactive means score below 0.9.

How the values were obtained:
[1] = ATG_NFI_CIS: Attagene CIS-FACTORIAL HepG2 Assay for human Nuclear Factor I (NFI) (AID 2282989); conditions: HepG2 cis-regulatory reporter, NFI response element transcription; actives raise or lower the signal
Outline: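 Transient MRTU transfection of HepG2 → 24 h chemical dosing → total RNA, oligo(dT) RT → PCR, 6-FAM primer extension, HpaI cut → capillary electrophoresis. Endpoint fitted bidirectionally relative to DMSO.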

[2] = molecular target: Myc proto-oncogene protein (Homo sapiens) (UniProt P01106); assay: ATG_Myc_CIS: Attagene CIS-FACTORIAL HepG2 Assay for human Myelocytomatosis (Myc) Proto-Oncogene Transcription Factor (AID 2282990); conditions: HepG2, Attagene cis-reporter transcription factor activity; actives raise or lower the signal
Outline: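 Cells of the HepG2 human liver line bear multiple cis-driven reporter transcription units. Reporter mRNA after 24 h exposure is reverse-transcribed, amplified, labelled and resolved by capillary electrophoresis, with gain- or loss-of-signal fitting relative to DMSO.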

[3] = ATG_NF_kB_CIS: Attagene CIS-FACTORIAL HepG2 Assay for human Nuclear Factor Kappa B (NF-kB) (AID 2282991); conditions: HepG2 Attagene cis-factorial NF-kB reporter mRNA; actives raise or lower the signal
Outline: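 Endpoint from a 52-component multiplexed HepG2 reporter panel: cis-regulated transcription units transiently transfected, 24 h dosing, reporter mRNA quantified by RT-PCR and capillary electrophoresis, scored as increase or decrease against DMSO.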

[4] = ATG_NRF2_ARE_CIS: Attagene CIS-FACTORIAL HepG2 Assay for human Nuclear Factor Erythroid 2 Related Factor 2 (NFR2) response to Antioxidant Response Elements (ARE) (AID 2282992); conditions: HepG2 Attagene ARE/NRF2 reporter, transcription factor activity; actives raise or lower the signal;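 on AC50: reporter mRNA level measured by RT-PCR and capillary electrophoresis fluorescence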
Outline: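 Readout: reporter mRNA quantified by RT-PCR plus FAM-labelled primer extension, HpaI digestion and capillary electrophoresis, 24 h after dosing transfected HepG2 cells. Gain or loss of signal is fitted bidirectionally against DMSO baseline.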

[5] = ATG_Oct_MLP_CIS: Attagene CIS-FACTORIAL HepG2 Assay for human Octamer-Binding Transcription Factor (Oct) (AID 2282993); conditions: HepG2 Attagene cis-factorial Oct reporter, mRNA; actives raise or lower the signal
Outline: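 Transient MRTU transfection of HepG2 → 24 h compound treatment → RNA isolation, reverse transcription, PCR → 6-FAM primer extension, HpaI digest → capillary electrophoresis. Activity fitted both directions against DMSO.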

[6] = molecular target: Cellular tumor antigen p53 (Homo sapiens) (UniProt P04637); assay: ATG_p53_CIS: Attagene CIS-FACTORIAL HepG2 Assay for human p53 Transcription Factor (AID 2282994); conditions: HepG2 p53 cis-element reporter, Attagene mRNA; actives raise or lower the signal
Outline: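 Read-out: reporter mRNA by RT-PCR plus capillary electrophoresis with fluorescence detection. Human HepG2 liver cells carried transfected multi-reporter cis-element constructs, dosed 24 h. Gain or loss of signal fitted bidirectionally against DMSO control.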

[7] = BSK_3C_TissueFactor: BioMAP Diversity Plus: 3C Assay for Tissue Factor Biomarker Activity (AID 2282997); conditions: BioMAP 3C HUVEC, tissue factor biomarker readout; actives raise or lower the signal
Outline: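 In this endothelial system, HUVEC are treated for 24 h and Tissue Factor is assessed by ELISA, normalised to DMSO.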

[8] = BSK_3C_uPAR: BioMAP Diversity Plus: 3C Assay for Urokinase-type plasminogen activator receptor (uPAR) Biomarker Activity (AID 2282998); conditions: BioMAP 3C HUVEC, uPAR biomarker ELISA; actives raise or lower the signal
Outline: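 ELISA readout of uPAR on human vascular endothelium (umbilical vein primary cells), taken 24 h after chemical dosing. Increases and decreases are both fitted relative to DMSO vehicle.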

[9] = BSK_3C_VCAM1: BioMAP Diversity Plus: 3C Assay for Vascular cell adhesion molecule 1 (VCAM1) Biomarker Activity (AID 2282999); conditions: BioMAP 3C HUVEC, VCAM1 ELISA, cytokine-stimulated; actives raise or lower the signal
Outline: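 Activity fitted in both directions relative to DMSO, with ELISA measurement of the surface marker on primary HUVEC (3C) at 24 h post-treatment; parallel SRB staining (0.1% SRB, TCA-fixed, 560 nm) flagged overt cytotoxicity.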

[10] = BSK_4H_Eotaxin3: BioMAP Diversity Plus: 4H Assay for Eotaxin 3 Biomarker Activity (AID 2283000); conditions: primary human endothelial cells (HUVEC); actives raise or lower the signal
Outline: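 ELISA quantitation of CCL26 (Eotaxin-3) protein from chemically dosed human vascular endothelial cells at 24 h; increases and decreases both scored relative to DMSO-treated baseline.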

[11] = molecular target: human Peroxisome Proliferator-activated Receptor delta (PPARd), PPARD (gene 5467) (UniProt Q03181); assay: ATG_PPARd_TRANS: Attagene TRANS-FACTORIAL HepG2 Assay for human Peroxisome Proliferator-activated Receptor delta (PPARd) (AID 2283002; active means hit-call score of the fitted dose curve at least 0.9, where 1 is the maximum)
Outline: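 Cell-based TRANS reporter: HepG2, transient MRTU transfection, 24 h exposure. Readout = reporter mRNA (RT-PCR/CE, 6-FAM). Gain-of-signal fit vs DMSO control.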

[12] = read-out: Intercellular Adhesion Molecule 1 (ICAM1), ICAM1 (gene 3383); assay: BSK_3C_ICAM1: BioMAP Diversity Plus: 3C Assay for Intercellular Adhesion Molecule 1 (ICAM1) Biomarker Activity (AID 2283003); conditions: primary human endothelial cells (HUVEC); actives raise or lower the signal
Outline: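 ELISA readout of ICAM1 in human umbilical vein endothelial cells in the 3C system, taken 24 h post-dose. Gain or loss of signal versus DMSO was fitted in both directions, with SRB total-protein staining run in parallel.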

[13] = molecular target: human Retinoic Acid Receptor beta (RARb), RARB (gene 5915) (UniProt P10826); assay: ATG_RARb_TRANS: Attagene TRANS-FACTORIAL HepG2 Assay for human Retinoic Acid Receptor beta (AID 2283004; active means hit-call score of the fitted dose curve at least 0.9, where 1 is the maximum)
Outline: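 Fluorescent capillary-electrophoresis detection of GAL4-UAS reporter mRNA defines the endpoint, with induction over DMSO-treated wells scored as activity. Transiently transfected human hepatoma HepG2 cells expressing exogenous NR–Gal4 proteins are exposed to test chemicals for 24 h.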

[14] = BSK_3C_Proliferation: Cell Proliferation Assessment in the BioMAP Diversity Plus: 3C Assay (AID 2283006); conditions: primary human endothelial cells (HUVEC);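 on AC50: potency may reflect either rise or fall in cell number versus DMSO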
Outline: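 Proliferation as total protein: sulforhodamine B (0.1%) stain of TCA-fixed subconfluent human umbilical vein endothelial cells, absorbance 560 nm, 48 h after dosing. Activity fitted in both directions against DMSO baseline.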

[15] = molecular target: Nuclear receptor subfamily 1 group I member 2 (Homo sapiens) (UniProt O75469); assay: ATG_PXR_TRANS: Attagene TRANS-FACTORIAL HepG2 Assay for human Pregnane X Receptor (PXR) (AID 2283008; active means hit-call score of the fitted dose curve at least 0.9, where 1 is the maximum)
Outline: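 Trans-factorial format: exogenous NR-Gal4 fusion activity, not endogenous factor, in transfected human HepG2 liver cells. After 24 h dosing, RNA isolated, reverse-transcribed, amplified and resolved by capillary electrophoresis; induction scored versus DMSO.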

[16] = molecular target: human Retinoic Acid Receptor gamma (RARg), RARG (gene 5916) (UniProt P13631); assay: ATG_RARg_TRANS: Attagene TRANS-FACTORIAL HepG2 Assay for human Retinoic Acid Receptor gamma (RARg) (AID 2283009; active means hit-call score of the fitted dose curve at least 0.9, where 1 is the maximum)
Outline: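 Transactivation of exogenous RARg-Gal4 fusion measured as reporter transcript induction after 24 h in transfected HepG2 cells. RNA reverse-transcribed, amplified, fluorescently labeled and resolved by capillary electrophoresis; increase relative to DMSO.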

[17] = molecular target: human RAR-related Orphan Receptor beta (RORb), RORB (gene 6096) (UniProt Q92753); assay: ATG_RORb_TRANS: Attagene TRANS-FACTORIAL HepG2 Assay for human RAR-related Orphan Receptor beta (RORb) (AID 2283010; active means hit-call score of the fitted dose curve at least 0.9, where 1 is the maximum;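 on AC50: potency for increased reporter mRNA meaning activation of RORb-Gal4 chimera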)
Outline: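 Read-out is reporter mRNA induction, quantified by RT-PCR with fluorescent capillary electrophoresis, 24 h post-dose in transiently transfected HepG2 expressing exogenous NR-Gal4 chimera. Activity fitted upward versus DMSO.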

[18] = molecular target: Retinoic acid receptor alpha (Homo sapiens) (UniProt P10276); assay: ATG_RARa_TRANS: Attagene TRANS-FACTORIAL HepG2 Assay for human Retinoic Acid Receptor alpha (RARa) (AID 2283005; active means hit-call score of the fitted dose curve at least 0.9, where 1 is the maximum)
Outline: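 Reporter transcripts, measured by RT-PCR with fluorescent labeling and capillary electrophoresis after 24 h dosing, reflect activity of an exogenous human RARa–GAL4 fusion in transiently transfected HepG2. Fitted for increase relative to DMSO.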

[19] = molecular target: Peroxisome proliferator-activated receptor gamma (Homo sapiens) (UniProt P37231); assay: ATG_PPARg_TRANS: Attagene TRANS-FACTORIAL HepG2 Assay for human Peroxisome Proliferator-activated Receptor-gamma (PPARg) (AID 2283007; active means hit-call score of the fitted dose curve at least 0.9, where 1 is the maximum)
Outline: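 Endpoint reflects upward reporter mRNA change versus DMSO controls. Setup: transiently transfected HepG2, GAL4-UAS reporters driven by chimeric NR-Gal4, 24 h incubation, RT-PCR with capillary electrophoresis read-out.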

[20] = molecular target: human Peroxisome Proliferator-activated Receptor alpha (PPARa), PPARA (gene 5465) (UniProt Q07869); assay: ATG_PPARa_TRANS: Attagene TRANS-FACTORIAL HepG2 Assay for human Peroxisome Proliferator-activated Receptor alpha (PPARa) (AID 2283001; active means hit-call score of the fitted dose curve at least 0.9, where 1 is the maximum;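 on AC50: potency for gain of reporter signal over DMSO so agonist or activator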)
Outline: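 Reporter transcripts quantified by RT-PCR plus capillary electrophoresis after 24 h treatment, fitted upward relative to DMSO. Cells: human HepG2 transiently carrying multiple GAL4-UAS reporter units driven by NR-Gal4 chimeras.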

Measured: AC50

human Retinoic Acid Receptor gamma (RARg), RARG (gene 5916), sequence (P13631 whole entry, looked up, the tested form may be a part): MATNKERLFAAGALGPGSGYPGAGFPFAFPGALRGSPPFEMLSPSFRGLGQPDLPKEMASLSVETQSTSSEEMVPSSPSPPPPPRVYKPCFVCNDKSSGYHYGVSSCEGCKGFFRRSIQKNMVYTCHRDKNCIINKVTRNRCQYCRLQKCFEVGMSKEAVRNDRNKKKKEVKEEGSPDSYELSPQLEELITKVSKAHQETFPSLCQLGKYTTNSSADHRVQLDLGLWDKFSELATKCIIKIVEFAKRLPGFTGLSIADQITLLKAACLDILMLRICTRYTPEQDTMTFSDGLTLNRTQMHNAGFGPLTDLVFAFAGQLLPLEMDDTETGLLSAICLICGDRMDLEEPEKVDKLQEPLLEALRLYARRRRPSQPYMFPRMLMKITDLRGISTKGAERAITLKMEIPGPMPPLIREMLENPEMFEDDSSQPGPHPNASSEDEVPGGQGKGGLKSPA
Cellular tumor antigen p53 (Homo sapiens), sequence (P04637 whole entry, looked up): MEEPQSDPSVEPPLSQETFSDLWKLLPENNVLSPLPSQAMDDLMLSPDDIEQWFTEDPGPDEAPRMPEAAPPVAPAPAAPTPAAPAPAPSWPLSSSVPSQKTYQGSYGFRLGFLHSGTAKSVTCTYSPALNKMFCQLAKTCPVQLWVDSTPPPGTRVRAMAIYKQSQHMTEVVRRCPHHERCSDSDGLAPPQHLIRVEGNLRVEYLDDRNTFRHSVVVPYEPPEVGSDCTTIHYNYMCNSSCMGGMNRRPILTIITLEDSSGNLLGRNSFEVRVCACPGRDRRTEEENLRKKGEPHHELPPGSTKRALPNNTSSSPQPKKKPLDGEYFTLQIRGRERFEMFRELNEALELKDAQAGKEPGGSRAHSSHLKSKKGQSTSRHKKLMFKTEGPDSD
Nuclear receptor subfamily 1 group I member 2 (Homo sapiens), sequence (O75469 whole entry, looked up, the tested form may be a part): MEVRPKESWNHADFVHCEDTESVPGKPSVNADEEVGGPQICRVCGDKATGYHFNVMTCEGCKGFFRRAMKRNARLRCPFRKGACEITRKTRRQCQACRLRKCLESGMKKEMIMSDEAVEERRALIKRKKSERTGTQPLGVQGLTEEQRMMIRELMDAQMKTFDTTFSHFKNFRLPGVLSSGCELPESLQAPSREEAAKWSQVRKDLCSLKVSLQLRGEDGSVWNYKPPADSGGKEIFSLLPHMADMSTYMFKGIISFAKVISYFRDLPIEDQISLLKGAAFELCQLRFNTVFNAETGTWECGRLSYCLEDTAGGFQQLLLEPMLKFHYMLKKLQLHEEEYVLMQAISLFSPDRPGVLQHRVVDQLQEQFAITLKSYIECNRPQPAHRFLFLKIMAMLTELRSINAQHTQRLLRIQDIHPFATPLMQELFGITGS
human Retinoic Acid Receptor beta (RARb), RARB (gene 5915), sequence (P10826 whole entry, looked up, the tested form may be a part): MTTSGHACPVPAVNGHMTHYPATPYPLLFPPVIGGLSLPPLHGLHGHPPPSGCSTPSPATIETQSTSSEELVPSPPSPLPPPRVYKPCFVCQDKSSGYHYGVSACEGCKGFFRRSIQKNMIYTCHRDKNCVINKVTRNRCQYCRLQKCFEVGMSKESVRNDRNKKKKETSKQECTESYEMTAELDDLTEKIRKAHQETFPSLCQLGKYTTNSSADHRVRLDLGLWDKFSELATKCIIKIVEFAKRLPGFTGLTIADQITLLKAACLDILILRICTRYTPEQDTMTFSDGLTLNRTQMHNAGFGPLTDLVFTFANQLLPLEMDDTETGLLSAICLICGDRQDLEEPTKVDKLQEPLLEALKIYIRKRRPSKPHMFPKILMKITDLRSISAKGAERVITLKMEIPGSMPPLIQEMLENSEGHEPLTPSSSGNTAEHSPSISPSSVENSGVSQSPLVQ
Myc proto-oncogene protein (Homo sapiens), sequence (P01106 whole entry, looked up): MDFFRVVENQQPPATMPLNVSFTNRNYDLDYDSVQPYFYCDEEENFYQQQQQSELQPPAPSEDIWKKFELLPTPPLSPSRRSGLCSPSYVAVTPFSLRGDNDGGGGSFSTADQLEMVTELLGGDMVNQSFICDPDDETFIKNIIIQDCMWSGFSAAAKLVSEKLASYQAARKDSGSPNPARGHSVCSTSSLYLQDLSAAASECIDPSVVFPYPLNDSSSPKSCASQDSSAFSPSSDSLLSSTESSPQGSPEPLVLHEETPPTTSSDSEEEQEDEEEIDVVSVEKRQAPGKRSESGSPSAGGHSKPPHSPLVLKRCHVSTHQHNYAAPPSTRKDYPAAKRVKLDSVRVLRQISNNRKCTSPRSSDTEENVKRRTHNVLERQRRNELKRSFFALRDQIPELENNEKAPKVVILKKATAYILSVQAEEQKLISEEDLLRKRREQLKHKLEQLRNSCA
Retinoic acid receptor alpha (Homo sapiens), sequence (P10276 whole entry, looked up, the tested form may be a part): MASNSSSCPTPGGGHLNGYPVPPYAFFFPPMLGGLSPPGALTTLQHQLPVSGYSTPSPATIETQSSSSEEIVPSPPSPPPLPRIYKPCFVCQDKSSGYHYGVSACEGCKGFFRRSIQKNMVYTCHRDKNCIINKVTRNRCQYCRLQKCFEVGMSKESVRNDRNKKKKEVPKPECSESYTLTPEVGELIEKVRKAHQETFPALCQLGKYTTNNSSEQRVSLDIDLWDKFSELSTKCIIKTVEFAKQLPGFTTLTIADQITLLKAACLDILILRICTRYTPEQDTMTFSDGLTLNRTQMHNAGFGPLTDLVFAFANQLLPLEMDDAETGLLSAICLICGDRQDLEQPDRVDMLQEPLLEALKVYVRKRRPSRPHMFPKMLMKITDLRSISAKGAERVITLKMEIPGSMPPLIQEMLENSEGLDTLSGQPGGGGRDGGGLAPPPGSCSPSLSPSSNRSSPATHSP
human Peroxisome Proliferator-activated Receptor delta (PPARd), PPARD (gene 5467), sequence (Q03181 whole entry, looked up): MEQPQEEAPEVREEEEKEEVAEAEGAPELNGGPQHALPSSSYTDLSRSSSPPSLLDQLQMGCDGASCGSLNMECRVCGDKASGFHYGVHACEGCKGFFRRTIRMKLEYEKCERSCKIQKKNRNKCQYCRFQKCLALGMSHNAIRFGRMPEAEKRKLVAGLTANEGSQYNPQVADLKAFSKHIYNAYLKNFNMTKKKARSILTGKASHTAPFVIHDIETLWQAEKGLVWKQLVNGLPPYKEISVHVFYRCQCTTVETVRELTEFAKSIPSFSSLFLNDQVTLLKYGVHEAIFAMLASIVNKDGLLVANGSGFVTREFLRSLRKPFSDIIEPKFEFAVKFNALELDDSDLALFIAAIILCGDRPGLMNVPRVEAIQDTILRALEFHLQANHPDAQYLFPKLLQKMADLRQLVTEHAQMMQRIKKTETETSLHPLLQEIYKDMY
Peroxisome proliferator-activated receptor gamma (Homo sapiens), sequence (P37231 whole entry, looked up, the tested form may be a part): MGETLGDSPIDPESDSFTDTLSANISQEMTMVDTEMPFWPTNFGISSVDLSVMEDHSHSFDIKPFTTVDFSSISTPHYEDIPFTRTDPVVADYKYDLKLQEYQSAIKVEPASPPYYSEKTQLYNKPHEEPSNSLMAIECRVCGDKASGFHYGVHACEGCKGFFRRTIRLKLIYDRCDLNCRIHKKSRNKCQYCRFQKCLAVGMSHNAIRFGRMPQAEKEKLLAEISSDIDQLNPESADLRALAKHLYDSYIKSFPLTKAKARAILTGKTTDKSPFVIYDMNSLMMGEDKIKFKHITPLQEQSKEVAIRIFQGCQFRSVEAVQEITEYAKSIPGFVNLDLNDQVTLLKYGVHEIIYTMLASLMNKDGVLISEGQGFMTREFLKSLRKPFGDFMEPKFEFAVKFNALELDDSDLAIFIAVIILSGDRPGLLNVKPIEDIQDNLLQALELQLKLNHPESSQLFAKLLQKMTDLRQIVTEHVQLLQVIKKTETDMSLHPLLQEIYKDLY
human RAR-related Orphan Receptor beta (RORb), RORB (gene 6096), sequence (Q92753 whole entry, looked up, the tested form may be a part): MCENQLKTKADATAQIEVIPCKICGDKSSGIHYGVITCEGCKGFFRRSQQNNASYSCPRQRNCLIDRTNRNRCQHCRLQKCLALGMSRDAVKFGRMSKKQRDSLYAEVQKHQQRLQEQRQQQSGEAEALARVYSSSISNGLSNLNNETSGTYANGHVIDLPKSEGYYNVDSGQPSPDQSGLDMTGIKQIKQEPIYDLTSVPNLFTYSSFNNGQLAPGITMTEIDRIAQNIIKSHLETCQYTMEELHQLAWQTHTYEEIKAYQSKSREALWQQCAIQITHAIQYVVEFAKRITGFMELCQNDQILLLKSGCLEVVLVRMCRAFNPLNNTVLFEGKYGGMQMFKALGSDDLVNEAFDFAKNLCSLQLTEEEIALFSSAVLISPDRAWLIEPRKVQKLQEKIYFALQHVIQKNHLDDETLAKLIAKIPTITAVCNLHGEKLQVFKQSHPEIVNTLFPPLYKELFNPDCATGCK
human Peroxisome Proliferator-activated Receptor alpha (PPARa), PPARA (gene 5465), sequence (Q07869 whole entry, looked up, the tested form may be a part): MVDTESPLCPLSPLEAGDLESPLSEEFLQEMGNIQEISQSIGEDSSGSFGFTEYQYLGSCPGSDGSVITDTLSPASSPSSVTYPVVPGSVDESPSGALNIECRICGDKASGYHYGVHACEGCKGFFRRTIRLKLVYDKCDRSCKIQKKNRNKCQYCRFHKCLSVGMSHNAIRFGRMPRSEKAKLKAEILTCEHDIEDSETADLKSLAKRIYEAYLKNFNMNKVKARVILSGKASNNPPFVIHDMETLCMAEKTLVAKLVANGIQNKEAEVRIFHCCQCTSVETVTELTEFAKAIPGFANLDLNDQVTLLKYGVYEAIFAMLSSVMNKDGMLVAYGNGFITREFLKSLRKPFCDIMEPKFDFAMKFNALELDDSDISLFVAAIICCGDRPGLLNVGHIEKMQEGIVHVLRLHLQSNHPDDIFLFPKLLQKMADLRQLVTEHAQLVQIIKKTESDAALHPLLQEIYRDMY

CCCCCCCCN(C)CCCCCCCC
not listed: [18] | [19] | [20]
inactive: all other assays above

O=c1ccc2ccccc2o1
not listed: [11] | [12] | [13] | [15] | [16] | [17] | [19] | [20]
inactive: all other assays above

CCN(Cc1cccnc1)C(=O)c1cccc(Cl)c1[C@]1(C)C(=O)N(Cc2ccc(OC)cc2OC)c2ccc(Cl)cc21
active: [4] 5.87 µM | [5] 2.6 µM | [6] 4.98 µM | [7] 9.45 µM | [8] 5.85 µM | [9] 7.09 µM | [10] 11.4 µM | [14] 5.12 µM | [15] 0.0262 µM
inactive: [1] | [2] | [3] | [11] | [12] | [19] | [16]

CCCCOC(=O)CC(CC(=O)OCCCC)(OC(C)=O)C(=O)OCCCC
inactive: [1] | [2] | [3] | [4] | [5] | [6] | [7] | [8] | [9] | [10] | [20] | [11] | [15]
active: [14] 31.5 µM | [19] 16.2 µM and 8.69 µM | [15] 3.1 µM

COc1cc(C(=O)NC2CCN(C)CC2)ccc1Nc1ncc2c(n1)N(C1CCCC1)CC(F)(F)C(=O)N2C
active: [1] 0.709 µM | [5] 1.07 µM | [6] 1.94 µM | [7] 5.9 µM | [8] 22.7 µM | [9] 19.1 µM | [10] 14.6 µM | [11] 3.45 µM | [14] 3.69 µM
inactive: [2] | [3] | [4] | [20] | [12] | [19] | [15] | [17]

OCCO
not listed: [19] | [20]
inactive: all other assays above

CCOC(=O)O[C@H](C)OC(=O)c1ccc2c(c1)cc(C(=O)NC1CCN(C(C)C)CC1)n2Cc1cc(-c2ccc(Cl)s2)on1
active: [4] 9.33 µM | [7] 9.97 µM | [8] 6.09 µM | [9] 5.69 µM | [10] 8.87 µM | [12] 8.99 µM | [14] 1.77 µM
not listed: [11] | [13] | [16] | [17] | [18]
inactive: all other assays above

O=c1c(-c2ccc(O)cc2)coc2cc(O)cc(O)c12
active: [1] 27.1 µM | [3] 73.5 µM and 168 µM | [5] 49.4 µM | [10] 29.1 µM | [20] 24.2 µM and 100 µM and 25.6 µM | [14] 8.1 µM | [19] 32.7 µM [middle of 4 runs] | [15] 24.2 µM | [17] 27.4 µM
inactive: [1] | [2] | [3] | [4] | [5] | [6] | [7] | [9] | [11] | [12] | [18] | [15] | [16] | [17]

CCN(Cc1cccc(S(=O)(=O)O)c1)c1ccc(C(=C2C=CC(=[N+](CC)Cc3cccc(S(=O)(=O)O)c3)C=C2)c2ccccc2S(=O)(=O)[O-])cc1
not listed: [13] | [16] | [18] | [20]
inactive: all other assays above

O=C(O)Cn1c(=O)n(Cc2ccc(Br)cc2F)c(=O)c2ccc(Cl)cc21
active: [3] 161 µM | [4] 26.5 µM | [19] 6.18 µM | [15] 11 µM
not listed: [11] | [12] | [13] | [17] | [18]
inactive: all other assays above

O=C(O)Cc1cc(I)c(Oc2ccc(O)c(I)c2)c(I)c1
inactive: [1] | [2] | [3] | [5] | [6] | [7] | [8] | [9] | [20] | [11] | [12] | [13] | [15]
active: [4] 70 µM [middle of 4 runs] | [5] 35.7 µM and 100 µM | [6] 25.9 µM and 26.4 µM and 9.57 µM | [10] 31.3 µM | [14] 9.41 µM | [15] 19.4 µM

O=C(O)c1ccccc1-n1cc(C(=O)O)c(=O)c2cc(Nc3c(F)cc(F)cc3Cl)c(Cl)cc21
not listed: [12] | [19] | [20]
inactive: all other assays above

CC(O)CC(C)(C)O (stereo not given)
not listed: [11]
inactive: all other assays above
